For this experiment, the system named is RARb homodimer (NR concentration 270 nM). Kind of experiment: PBM binding z-score (relative to random genomic background probes); higher = stronger binding; sequences stand for … in GC…GCGATTGACAGCGTAGAATGAAGG
The gist of the method:
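For binding z-scores, the reference was random background probes on custom Agilent 4×180K protein-binding microarrays. These arrays were incubated 1 h with ligand-free nuclear receptor dimers in PBS pH 7.4, 2% milk, 0.02% Triton X-100, 1 mM DTT, 0.2 mg/mL BSA and 0.4 mg/ml salmon testes DNA. Fluorescence was scanned after antibody detection of each partner (one per run) and regression-normalized.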
The sequence ATATGTAGGTTAAGGGACATTCAGGTTGGTTCGC came in with a PBM binding z-score of 1.6.
The figure for ATCTCTAGGTAACCAAGTTCAGTGAGTGCCGAAC is 1.55; for GCACACAGGTGAAACGCAGGTAACTCAGGGTGGC it is 0.327; for TCTAGTTGGTCACGGAGGTTACACACGACGGGTA it is 2.39.
Regarding TCTTGGAGATCAGCAGGTTAAGAAAGCTGGCCAA, the PBM binding z-score was -0.0506.
The figure for ATATGTAGGTTATCGGGTCATGCAGTTTGCGCAT is 3.1; for GCAGACAGGTGAAACGCAGGTCACTCAGGGTGGC it is 3.35.
The figure for GCTGCTAGGTCAGGTTGGTCCGCTAACGGGTACG is 2.4; for CGACCAAGGTCATAGGAGGTCAGTGAAGACAGAT it is 5.12; for CGTCCAAGGTCAGAGAGGTCAGTGGATGCCGAGT it is 5.54.
In turn, CGTCCAAGGCCAGCAGGTCAGTGAAAGCGACGTG registered a PBM binding z-score of 2.34.
The same measure for GCAGACAGGTGAAACGCAGGGAACTCAGGGTGGC: -0.128; for CGTCCAAGGTCAGAGAGGTTAGTGAATGCCGAGT: 3.85; for TAGCCTAGGTCATTGGCCCAGTATAGTACGCATC: 2.57.
GATACAGGGTCAAGGCCAGTGTACGCGTATTGAT had a PBM binding z-score of 3.55.
In turn, TGTCTAAGTTCAAAGGTAACGTAAGTATCCACAC displayed a PBM binding z-score of 2.69.
CTCGAAAGGTCGTGCTCAGGTGGGTATACCAAAC returned a PBM binding z-score of 2.65.
The figure for CGAACTAGGTCATCCACGACAGTGAATACATTGA is 2.85; for ACTAGTTGGTCAGCTGAAGTCACACACAATTCGG it is 0.741; for TAATATAGGTAAACAGGTGAAAGTCCGTAAGTTA it is 0.737.
The figure for CCTTACGGGTCGCGAGGTTATAGCACGACGAGCG is 1.57.
TCTAGGAGGCCAGAGGGTCACTCAAGAGGTACGG came in with a PBM binding z-score of 3.01.
In turn, CCTACTGGGCAACGAAAGGTCATTGATTCAGTGA displayed a PBM binding z-score of 4.44.
The figure for AGCATGAGGTTAAGATCAGGGAAACAGAATACAT is 0.891.
In turn, TAACCAAGGTGAGCTGAGGTCGTTGATCCAACTC yielded a PBM binding z-score of 1.63.
In turn, TCATTTAGGTAAACAGGTGAAAGTCCGTAAGTTA had a PBM binding z-score of 1.09.
Take CCTCTGAGGACAACAGGAGGTCAGAGCTGCCAGA: the PBM binding z-score is 3.48.
CAAACTAGGTCAAGCTCAAAGTCGGTTTGTGCCA had a PBM binding z-score of 3.34.
The figure for GCTGCTACGTCAACTGATGGTCAGCTAAAGCTCG is -0.272; for ACTTACGGGTGAACGAGGTTATAGCACGCGTATA it is 1.2; for ATCGAAAGGTCGACAAGGTGAGTATACACCGTTT it is 3.01.
The figure for GGAACGAGGGCAAGGTGATAGCAGAGTTTGATGG is 2.04; for CGTCCAAGGTCAGAGAGGTCAGAGAATGCCGAGT it is 5.37; for CCCAGTTGGTCAGGAGGTCACACACCGGATATGA it is 4.41.
The same measure for ACTATTAGTTGAGGCGAGGGCAACCGATAGGTTG: 1.3; for ACAGACAGGTGCTGAAGGTAACTCAGGCTATCAT: -0.511; for GCTCGCAGGACAAGGTCAGAGCTTTGTCCGTAGA: 2.58.
With CCGACTGGCGCAGAAAGGTTACCATACCATCCGG, the PBM binding z-score was determined as 1.78.
The same measure for CCAGACAGGTGAAAGGTATCTCAGTCTGGTACGC: 0.311.

The record behind these values is the supplement of paper PMC6555819.
